Test results from PubChem BioAssay (NCI).
Compounds without any hit were thinned out: in the full panel of roughly 83,000, 20% have a hit.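 48-hour exposure, single concentration, 96-well plates; percent growth endpoint where 0 means no net growth. Active: below 10.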 Activity calls are given as the source filed them.

What was measured:
Experiment in all cases: NCI-60 one-dose screen, 48 h (100 = growth as untreated, 0 = no growth, -100 = all killed)
Details in all cases: 10 µM unless noted
NCI-H23 lung = tested on: NCI-H23 lung
NCI-H226 lung = tested on: NCI-H226 lung
NCI-H322M lung = tested on: NCI-H322M lung
HOP-62 NSCLC = tested on: HOP-62 NSCLC
NCI-H460 lung = tested on: NCI-H460 lung
HOP-92 NSCLC = tested on: HOP-92 NSCLC
NCI-H522 lung = tested on: NCI-H522 lung
A549/ATCC NSCLC = tested on: A549/ATCC NSCLC
786-0 renal = tested on: 786-0 renal
COLO 205 colon = tested on: COLO 205 colon

Measured: growth

O=[N+]([O-])c1ccc(-c2nnc(SCc3ccc(O)c4ncccc34)o2)cc1
inactive: NCI-H23 lung 21.5% | NCI-H226 lung 36.2% | NCI-H322M lung 40.7% | HOP-62 NSCLC 21.5% | NCI-H522 lung 17.2% | A549/ATCC NSCLC 25.8% | 786-0 renal 33% | COLO 205 colon 49.9%
active: NCI-H460 lung 8.58% | HOP-92 NSCLC -13.4%

Cn1cc(-c2nnc(N)nc2-c2cn(C)c3ccc(F)cc23)c2cc(F)ccc21
inactive: NCI-H23 lung 101% | NCI-H226 lung 97.4% | NCI-H322M lung 101% | HOP-62 NSCLC 90.7% | NCI-H460 lung 102% | HOP-92 NSCLC 116% | NCI-H522 lung 73.2% | A549/ATCC NSCLC 77.2% | 786-0 renal 86.1% | COLO 205 colon 107%

Cn1cc(-c2nn3c(=O)cc(-c4ccccc4)nc3s2)c2cc(F)ccc21
active: HOP-92 NSCLC -3.43% | NCI-H522 lung -37.4%
inactive: NCI-H23 lung 59.7% | NCI-H226 lung 46.4% | NCI-H322M lung 65.6% | HOP-62 NSCLC 45% | NCI-H460 lung 15.5% | A549/ATCC NSCLC 36.7% | 786-0 renal 82.5% | COLO 205 colon 44.8%

CN1C(=O)N(C)C2C1NN=c1s/c(=C\c3ccccn3)c(=O)n12 (stereo not given)
inactive: NCI-H23 lung 99.1% | NCI-H226 lung 99.7% | NCI-H322M lung 99.6% | HOP-62 NSCLC 100% | NCI-H460 lung 108% | HOP-92 NSCLC 96.6% | NCI-H522 lung 93.4% | A549/ATCC NSCLC 99.8% | 786-0 renal 101% | COLO 205 colon 110%

O=C(/C=C1\C=CN(CCCCCCF)c2ccccc21)n1ccc2ccccc21
inactive: NCI-H23 lung 89.5% | NCI-H226 lung 48.4% | NCI-H322M lung 96.6% | HOP-62 NSCLC 85.8% | NCI-H460 lung 110% | HOP-92 NSCLC 70.3% | NCI-H522 lung 86.4% | A549/ATCC NSCLC 102% | 786-0 renal 111% | COLO 205 colon 103%

N/C(=N\c1nc2ccc([N+](=O)[O-])cc2s1)C(Cl)(Cl)Cl
inactive: NCI-H23 lung 91.3% | NCI-H226 lung 85.2% | NCI-H322M lung 10.5% | HOP-62 NSCLC 41.9% | NCI-H460 lung 14.3% | HOP-92 NSCLC 36.2% | NCI-H522 lung 85.3% | A549/ATCC NSCLC 26.5% | 786-0 renal 80.5% | COLO 205 colon 32%

CC1(C)CC[C@]2(C(=O)N3CCCNCC3)CC[C@]3(C)C(=CC[C@@H]4[C@@]5(C)CCC(=O)C(C)(C)[C@@H]5CC[C@]43C)[C@H]2C1
inactive: NCI-H23 lung 101% | NCI-H226 lung 103% | NCI-H322M lung 101% | HOP-62 NSCLC 109% | NCI-H460 lung 106% | HOP-92 NSCLC 96.6% | NCI-H522 lung 98.6% | A549/ATCC NSCLC 106% | 786-0 renal 99.5% | COLO 205 colon 115%

CCCCCCNC(=O)Oc1ccc(/C(=C(/C)c2ccc(OC)cc2)c2ccc(OCCN3CCCC3)cc2)cc1
inactive: NCI-H23 lung 78.8% | NCI-H226 lung 96.6% | NCI-H322M lung 86.2% | HOP-62 NSCLC 88.4% | NCI-H460 lung 55.3% | HOP-92 NSCLC 62.8% | NCI-H522 lung 92.2% | A549/ATCC NSCLC 73.3% | 786-0 renal 40.9% | COLO 205 colon 76.2%

CC(C)C[C@H]1C(=O)O[C@H](C(C)C)C(=O)N(C)[C@@H](C(C)C)C(=O)O[C@H](C(C)C)C(=O)N(C)[C@@H](C(C)C)C(=O)O[C@H](C(C)C)C(=O)N1C
active: NCI-H23 lung 6.64% | NCI-H460 lung 8.47% | HOP-92 NSCLC -23.2% | NCI-H522 lung 1.72% | COLO 205 colon -89%
inactive: NCI-H226 lung 20.5% | NCI-H322M lung 13.3% | HOP-62 NSCLC 14.7% | A549/ATCC NSCLC 12.6% | 786-0 renal 23.3%

CCCCCCNC(=O)Oc1ccc(/C(=C(/C)c2ccccc2)c2ccc(OCCN(C)C)cc2)cc1
inactive: NCI-H23 lung 65.3% | NCI-H226 lung 89.6% | NCI-H322M lung 77.1% | HOP-62 NSCLC 86.1% | NCI-H460 lung 18.3% | HOP-92 NSCLC 44.5% | NCI-H522 lung 68.8% | A549/ATCC NSCLC 73.4% | 786-0 renal 57.4%
active: COLO 205 colon 6.56%

COc1cc2c3c(n(CCCNC4CCC4)c(=O)c2cc1OC)-c1cc2c(cc1C3=O)OCO2
active: NCI-H23 lung -68% | NCI-H322M lung -37.7% | HOP-62 NSCLC -72.2% | NCI-H460 lung -50.4% | NCI-H522 lung -44.9% | A549/ATCC NSCLC -50.6% | 786-0 renal -85.2% | COLO 205 colon -79.9%
inactive: NCI-H226 lung 70.6% | HOP-92 NSCLC 87.9%

NS(=O)(=O)c1ccc(-n2cc(CC=O)nn2)cc1
inactive: NCI-H23 lung 105% | NCI-H226 lung 99% | NCI-H322M lung 111% | HOP-62 NSCLC 105% | NCI-H460 lung 105% | HOP-92 NSCLC 94.8% | NCI-H522 lung 94.5% | A549/ATCC NSCLC 103% | 786-0 renal 102% | COLO 205 colon 121%

O=C(NNc1nc2cc(F)c(F)cc2n2cccc12)c1cccnn1
active: NCI-H226 lung 4.29% | NCI-H460 lung 8.06% | NCI-H522 lung -8.32% | COLO 205 colon 9.86%
inactive: NCI-H23 lung 25.9% | NCI-H322M lung 26.2% | HOP-62 NSCLC 20.2% | HOP-92 NSCLC 75.4% | A549/ATCC NSCLC 14.1% | 786-0 renal 19.2%

CC(C)C(=O)Nc1ccc(-c2nc(-c3cccc(O)c3)c(-c3ccnc(Br)c3)[nH]2)cc1
inactive: NCI-H23 lung 63.4% | NCI-H226 lung 65.4% | NCI-H322M lung 65.8% | HOP-62 NSCLC 42.6% | NCI-H460 lung 46.5% | HOP-92 NSCLC 39.5% | NCI-H522 lung 48.4% | A549/ATCC NSCLC 69.8% | 786-0 renal 12.9% | COLO 205 colon 59.3%

CN(C)C(=O)C1=NC(CO)C(=O)N(c2ccc(Cl)cc2)N1 (stereo not given)
inactive: NCI-H23 lung 104% | NCI-H226 lung 105% | NCI-H322M lung 98.6% | HOP-62 NSCLC 98.9% | NCI-H460 lung 104% | HOP-92 NSCLC 91.4% | NCI-H522 lung 97.1% | A549/ATCC NSCLC 99% | 786-0 renal 93.9% | COLO 205 colon 105%

O=c1c2c(O)cccc2oc2c3c(cc(O)c12)O[C@H]1OC=C[C@@H]31
inactive: NCI-H23 lung 59.9% | NCI-H226 lung 88.7% | NCI-H322M lung 88.4% | HOP-62 NSCLC 82.4% | NCI-H460 lung 73.5% | HOP-92 NSCLC 88.7% | NCI-H522 lung 79.9% | A549/ATCC NSCLC 61% | 786-0 renal 98.9% | COLO 205 colon 75.1%

Cn1cc2c(c1)-c1c(sc3nc(-c4ccc(NC(=O)Nc5cc(C(C)(C)C)on5)cc4)cn13)CC2
inactive: NCI-H23 lung 50.7% | NCI-H226 lung 51.8% | NCI-H322M lung 75.6% | HOP-62 NSCLC 16.7% | NCI-H460 lung 27.5% | HOP-92 NSCLC 42.8% | NCI-H522 lung 81.5% | A549/ATCC NSCLC 64.5% | COLO 205 colon 45.6%
active: 786-0 renal -3.49%

O=C1Nc2ccc(Cl)cc2/C1=C/c1ccc(OCc2ccc(Br)cc2F)cc1
inactive: NCI-H23 lung 98.6% | NCI-H226 lung 73.5% | NCI-H322M lung 99.6% | HOP-62 NSCLC 101% | NCI-H460 lung 103% | HOP-92 NSCLC 95% | NCI-H522 lung 100% | A549/ATCC NSCLC 102% | 786-0 renal 102% | COLO 205 colon 103%

CCNCCCn1c2c(c3cc(OC)c(OC)cc3c1=O)C(=O)c1cc(OC)cnc1-2
active: HOP-62 NSCLC -12.2% | NCI-H460 lung 0.566% | 786-0 renal -3.55%
inactive: NCI-H23 lung 21.1% | NCI-H226 lung 17.7% | NCI-H322M lung 33.2% | HOP-92 NSCLC 31.1% | NCI-H522 lung 13.4% | A549/ATCC NSCLC 34.4% | COLO 205 colon 13.4%

CN1CCN(Cc2ccc(NC(=O)c3cncc(C#Cc4[nH]nc5ncncc45)c3)cc2C(F)(F)F)CC1
active: HOP-92 NSCLC -16%
inactive: NCI-H23 lung 57.1% | NCI-H226 lung 55% | NCI-H322M lung 75.1% | HOP-62 NSCLC 65.7% | NCI-H460 lung 64.3% | NCI-H522 lung 66.2% | A549/ATCC NSCLC 84.3% | 786-0 renal 86.3% | COLO 205 colon 16.5%

CC1=C2C(=C[C@@](C)(COS(N)(=O)=O)[C@@H]2O)C(=O)[C@](C)(O)C12CC2
active: NCI-H460 lung 7.04%
inactive: NCI-H23 lung 23.6% | NCI-H226 lung 85.8% | NCI-H322M lung 74.4% | HOP-62 NSCLC 45.7% | HOP-92 NSCLC 43.8% | NCI-H522 lung 70.5% | A549/ATCC NSCLC 21.2% | 786-0 renal 79.4% | COLO 205 colon 47.7%

NC(=O)C(=Cc1ccc(Cl)cc1)C(N)=O
inactive: NCI-H23 lung 74.5% | NCI-H226 lung 65.3% | NCI-H322M lung 79.6% | HOP-62 NSCLC 95.9% | NCI-H460 lung 89% | HOP-92 NSCLC 34.8% | NCI-H522 lung 46.5% | A549/ATCC NSCLC 74.5% | 786-0 renal 70.7% | COLO 205 colon 81.3%

COc1ccc([C@@H]2[C@@H](O)C(=O)N2c2cc(OC)c(OC)c(OC)c2)cc1Cl
active: NCI-H460 lung 2.22% | HOP-92 NSCLC -2.92% | NCI-H522 lung -8.73% | COLO 205 colon -81.1%
inactive: NCI-H23 lung 28% | NCI-H226 lung 33.3% | NCI-H322M lung 44.8% | HOP-62 NSCLC 24.5% | A549/ATCC NSCLC 22.2% | 786-0 renal 18.9%
